Reference: PubChem BioAssay AID1159580 (chemical genetic matrix, 2015)
Out of some 5,500 compounds screened, about 2,000 (36%) were called active. Not shown: some 18% with an inconclusive outcome. This is one part of the list. Unmarked numbers belong to inactive results. No stated cut-off is given here; in the data, active means normalized growth mostly below about 0.91 (no sharp cut-off); inconclusive means no clear call, values can overlap the other calls; inactive means mostly above about 0.92.

Test: chemical genetic growth profiling, strain panel (AID 1159580);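 further: tested at 20 µM; growth read once vehicle control cultures reached saturation at 30 °C; 1 = growth at the plate median or of vehicle wells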
Conditions: S. cerevisiae deletion strains, growth OD

## COC(=O)[C@]1(C)CCC[C@]2(C)c3ccc(C(C)C)cc3C(=O)CC12 (stereo partly drawn)
Locus YAL013W, strain DEP1, stronger effect = lower value
  normalized growth: 0.981
Locus YAL021C, strain ccr4, stronger effect = lower value
  normalized growth: 0.992
Locus YAL026C, strain drs2, stronger effect = lower value
  normalized growth: 0.952
Locus YAL030W, strain snc1, stronger effect = lower value
  normalized growth: 0.974
Locus YBL061C, strain skt5, stronger effect = lower value
  normalized growth: 0.972
Locus YBR009C, strain hhf1, stronger effect = lower value
  normalized growth: 0.961
Locus YBR021W, strain FUR4, stronger effect = lower value
  normalized growth: 1.1
Locus YBR023C, strain chs3, stronger effect = lower value
  normalized growth: 0.973
Locus YBR171W, strain sec66, stronger effect = lower value
  normalized growth: 0.869 (active)
Locus YBR229C, strain ROT2, stronger effect = lower value
  normalized growth: 0.986
Locus YBR231C, strain swc5, stronger effect = lower value
  normalized growth: 0.968
Locus YBR279W, strain paf1, stronger effect = lower value
  normalized growth: 0.971
Locus YCL011C, strain gbp2, stronger effect = lower value
  normalized growth: 0.961
Locus YCL016C, strain dcc1, stronger effect = lower value
  normalized growth: 0.979
Locus YCL029C, strain bik1, stronger effect = lower value
  normalized growth: 1.01
Locus YCL061C, strain MRC1, stronger effect = lower value
  normalized growth: 0.968
Locus YCL069W, strain vba3, stronger effect = lower value
  normalized growth: 0.956
Locus YCR088W, strain abp1, stronger effect = lower value
  normalized growth: 0.96
Locus YDL005C, strain med2, stronger effect = lower value
  normalized growth: 0.945
Locus YDL035C, strain GPR1, stronger effect = lower value
  normalized growth: 0.999
Locus YDL040C, strain nat1, stronger effect = lower value
  normalized growth: 0.96
Locus YDL074C, strain BRE1, stronger effect = lower value
  normalized growth: 0.863
Locus YDL101C, strain DUN1, stronger effect = lower value
  normalized growth: 0.969
Locus YDL134C, strain PPH21, stronger effect = lower value
  normalized growth: 0.974
Locus YDL185W, strain tfp1, stronger effect = lower value
  normalized growth: 1
Locus YDL192W, strain arf1, stronger effect = lower value
  normalized growth: 1.01
Locus YDR001C, strain nth1, stronger effect = lower value
  normalized growth: 0.957
Locus YDR069C, strain doa4, stronger effect = lower value
  normalized growth: 0.974
Locus YDR101C, strain arx1, stronger effect = lower value
  normalized growth: 1.01
Locus YDR137W, strain rgp1, stronger effect = lower value
  normalized growth: 0.866
Locus YDR150W, strain NUM1, stronger effect = lower value
  normalized growth: 0.975
Locus YDR159W, strain sac3, stronger effect = lower value
  normalized growth: 0.95
Locus YDR162C, strain NBP2, stronger effect = lower value
  normalized growth: 0.866
Locus YDR195W, strain ref2
  normalized growth: 0.97
Locus YDR297W, strain sur2, stronger effect = lower value
  normalized growth: 0.967
Locus YDR318W, strain mcm21, stronger effect = lower value
  normalized growth: 1.02
Locus YDR334W, strain swr1, stronger effect = lower value
  normalized growth: 0.948
Locus YDR335W, strain msn5, stronger effect = lower value
  normalized growth: 0.978
Locus YDR388W, stronger effect = lower value
  normalized growth: 1
Locus YDR392W, strain spt3, stronger effect = lower value
  normalized growth: 0.732 (active)
Locus YDR502C, strain sam2, stronger effect = lower value
  normalized growth: 0.985
Locus YEL003W, strain gim4, stronger effect = lower value
  normalized growth: 0.977
Locus YEL037C, strain rad23, stronger effect = lower value
  normalized growth: 0.95
Locus YEL061C, strain CIN8 (second series), stronger effect = lower value
  normalized growth: 0.948
Locus YEL061C, strain CIN8, stronger effect = lower value
  normalized growth: 0.997
Locus YER015W, strain faa2, stronger effect = lower value
  normalized growth: 0.974
Locus YER016W, strain bim1, stronger effect = lower value
  normalized growth: 0.958
Locus YER110C, stronger effect = lower value
  normalized growth: 1.02
Locus YER111C, strain swi4, stronger effect = lower value
  normalized growth: 0.956
Locus YER155C, strain BEM2 (second series), stronger effect = lower value
  normalized growth: 0.956
Locus YER155C, strain BEM2, stronger effect = lower value
  normalized growth: 0.995
Locus YER167W, strain BCK2, stronger effect = lower value
  normalized growth: 0.997
Locus YFR010W, strain ubp6, stronger effect = lower value
  normalized growth: 0.977
Locus YGL078C, strain dbp3, stronger effect = lower value
  normalized growth: 0.988
Locus YGL086W, strain mad1, stronger effect = lower value
  normalized growth: 1.01
Locus YGL167C, strain pmr1, stronger effect = lower value
  normalized growth: 0.928
Locus YGL173C, strain kem1, stronger effect = lower value
  normalized growth: 0.97
Locus YGL227W, strain vid30, stronger effect = lower value
  normalized growth: 0.972
Locus YGL240W, strain doc1, stronger effect = lower value
  normalized growth: 0.973
Locus YGL248W, strain PDE1, stronger effect = lower value
  normalized growth: 0.971
Locus YGL253W, strain hxk2, stronger effect = lower value
  normalized growth: 0.978
Locus YGR078C, strain PAC10, stronger effect = lower value
  normalized growth: 0.957
Locus YGR135W, strain pre9, stronger effect = lower value
  normalized growth: 0.954
Locus YGR229C, strain SMI1, stronger effect = lower value
  normalized growth: 0.861
Locus YGR252W, strain gcn5, stronger effect = lower value
  normalized growth: 1.1
Locus YHR013C, strain ard1, stronger effect = lower value
  normalized growth: 0.959
Locus YHR027C, strain rpn1, stronger effect = lower value
  normalized growth: 0.971
Locus YHR030C, strain SLT2, stronger effect = lower value
  normalized growth: 1
Locus YHR079C, strain IRE1 (second series), stronger effect = lower value
  normalized growth: 0.999
Locus YHR094C, strain hxt1, stronger effect = lower value
  normalized growth: 0.995
Locus YHR129C, strain ARP1, stronger effect = lower value
  normalized growth: 0.994
Locus YHR142W, strain chs7, stronger effect = lower value
  normalized growth: 0.98
Locus YHR200W, strain rpn10, stronger effect = lower value
  normalized growth: 0.993
Locus YIL066C, strain RNR3, stronger effect = lower value
  normalized growth: 0.974
Locus YIL073C, strain SPO22, stronger effect = lower value
  normalized growth: 1.01
Locus YIL125W, strain kgd1, stronger effect = lower value
  normalized growth: 0.996
Locus YIR030C, strain dcg1, stronger effect = lower value
  normalized growth: 0.993
Locus YJL092W, strain hpr5, stronger effect = lower value
  normalized growth: 0.946
Locus YJL095W, strain BCK1 (second series), stronger effect = lower value
  normalized growth: 0.972
Locus YJL095W, strain BCK1, stronger effect = lower value
  normalized growth: 0.889
Locus YJL115W, strain asf1, stronger effect = lower value
  normalized growth: 0.962
Locus YJL129C, strain trk1, stronger effect = lower value
  normalized growth: 0.899
Locus YJL134W, strain LCB3, stronger effect = lower value
  normalized growth: 0.989
Locus YJL154C, strain vps35, stronger effect = lower value
  normalized growth: 0.967
Locus YJL164C, strain tpk1, stronger effect = lower value
  normalized growth: 0.957
Locus YJL166W, strain qcr8, stronger effect = lower value
  normalized growth: 0.968
Locus YJL168C, strain set2, stronger effect = lower value
  normalized growth: 0.998
Locus YJL187C, strain SWE1 (second series), stronger effect = lower value
  normalized growth: 0.98
